Data from PubChem BioAssay.
The source made the active and inactive calls.

What was measured:
[1] = small molecules captured by biotinylated probe aFSTL3 – biochemical, small-molecule microarray, fluorescence 635/667, stem cell growth factor project, primary screen (AID 1064); details: higher = more signal;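 also: measures binding of the biotinylated anti-FSTL3 antibody to printed compounds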
[2] = binders from COS7 lysate, DM2A8 probe, primary screen, torsin A project, cell lysate, small-molecule microarray, fluorescence 635/667 (AID 1065); details: higher = more signal, COS7 lysate expressing mutant human TOR1A
[3] = small molecules captured by biotinylated probe aFGF2 – biochemical, small-molecule microarray, fluorescence 635/667, stem cell growth factor project, primary screen (AID 1067); details: higher = more signal;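 also: measures binding of biotinylated aFGF2 protein to printed compounds on slides; z-score merges feature fluorescence and signal-to-noise across triplicate slides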
[4] = small molecules captured by biotinylated probe aFGF10 – biochemical, small-molecule microarray, fluorescence 635/667, stem cell growth factor project, primary screen (AID 1071); details: higher = more signal;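 also: score merges 667 nm spot intensity and signal to noise from triplicate slides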
[5] = biological target: Neurogenic locus notch homolog protein 2 (Homo sapiens) (UniProt Q04721); experiment: small molecules binding Notch2 protein – biochemical, small-molecule microarray, 635 nm fluorescence, stem cell growth factors, primary screen (AID 1073); details: higher = more signal
[6] = biological target: Pro-neuregulin-1, membrane-bound isoform (Homo sapiens) (UniProt Q02297); experiment: small molecules binding neuregulin-1 protein – biochemical, small-molecule microarray, fluorescence 635/667, psychiatric disease protein project, primary screen (AID 1075); details: NRG1 binding, 635 nm fluorescence, higher = more signal;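 also: score combines 667 nm spot fluorescence with signal to noise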
[7] = tested on: Neuregulin-1 EGF-like domain; experiment: small molecules binding NRG1 EGF domain – biochemical, small-molecule microarray, 635 nm fluorescence, primary screen (AID 1081); details: higher = more signal;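 also: binding of the protein to compounds printed on small-molecule microarray slides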
[8] = FRG1 expression reporter modulators in myotubes – cell-based, C2C12 myotubes, firefly/Renilla luciferase, luminescence, FRG1 inhibition for FSHD, primary screen (AID 1084); details: FRG1 promoter luciferase, higher = more signal, called active from +8 up or from −8 down
[9] = small molecules captured by biotinylated probe aFST – biochemical, small-molecule microarray, fluorescence 635/667, stem cell growth factor project, primary screen (AID 1086); details: higher = more signal;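 also: score merges 667 nm fluorescence with signal-to-noise of each printed compound spot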
[10] = binders of probe aHhip on microarray, primary screen, stem cell growth factor project, biochemical, small-molecule microarray, fluorescence 635/667 (AID 1087); details: higher = more signal;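 also: score merges spot fluorescence at 667nm with spot signal to noise ratio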
[11] = tested on: PRMT1 (protein arginine N-methyltransferase 1); experiment: small molecules binding arginine methyltransferase PRMT1 – biochemical, small-molecule microarray, 635 nm fluorescence, primary screen (AID 1088); details: higher = more signal;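 also: binding of Prmt1 protein to compounds spotted on small-molecule microarray slides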
[12] = growth effects on S. cerevisiae YJM789 – YJM789 clinical isolate, OD600, 24 h, basal, primary screen (AID 1089); details: higher = more signal, called active from +8 up or from −8 down;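 also: growth of clinical yeast isolate S. cerevisiae YJM 789 seeded 1000 cells per well; test concentration not given here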
[13] = S. pombe growth modifiers, basal conditions – strain 972, OD600, 24 h, no modulator, primary screen (AID 1090);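 also: basal condition with compound alone and no growth modifier present; test concentration not given here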; details: S. pombe 972 growth, higher = more signal, called active from +8 up or from −8 down
[14] = budding yeast growth modifiers under rapamycin – strain BY4716, OD600, 96 h, primary screen (AID 1091); also: test concentration not given here; details: S. cerevisiae BY4716 + rapamycin, higher = more signal, called active from +8 up or from −8 down
[15] = biological target: Torsin-1A-interacting protein 2 (Homo sapiens) (UniProt Q8NFQ8); experiment: small molecules binding lysate-expressed LULL1 – cell lysate, human LULL1 lysate, 635/667 nm fluorescence, primary screen (AID 1092); details: small-molecule microarray, hLULL1 lysate binding, 635 nm fluorescence; higher = more signal;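 also: probe is lysate of COS7 cells overexpressing human LULL1; score merges per-feature 667 nm fluorescence with signal-to-noise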
[16] = optical density change of DRC41 E. coli – strain DRC41, OD650, 24 h, E. coli filamentation project, primary screen (AID 1093);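 also: MC1000 strain lacking acrAB efflux and sulA so SOS filamentation is blocked; test concentration not given here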; details: E. coli DRC41 growth, higher = more signal, called active from +8 up or from −8 down
[17] = probe aLefty2 binding to arrayed compounds – biochemical, biotinylated probe, 635/667 nm fluorescence, primary screen (AID 1094); details: small-molecule microarray, higher = more signal;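 also: score merges spot fluorescence near 667 nm with spot signal-to-noise ratio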
[18] = tested on: Noggin (protein binding on small-molecule microarray); experiment: small molecules binding Noggin protein – biochemical, 635/667 nm fluorescence, primary screen (AID 1095); details: 635 nm fluorescence, higher = more signal;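 also: score merges 667 nm feature fluorescence with signal to noise over triplicate slides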
[19] = biological target: Neurogenic locus notch homolog protein 3 (Homo sapiens) (UniProt Q9UM47); experiment: small molecules binding NOTCH3 protein – biochemical, 635/667 nm fluorescence, primary screen (AID 1096); details: small-molecule microarray, 635 nm fluorescence, higher = more signal
[20] = probe aEGFR binding to arrayed compounds – biochemical, biotinylated probe, 635/667 nm fluorescence, primary screen (AID 1097); details: small-molecule microarray, higher = more signal;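 also: probe is a biotinylated anti-EGFR antibody binding compounds printed on slides; score combines fluorescence near 667 nm and signal to noise of each spot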

Torsin-1A-interacting protein 2 (Homo sapiens), sequence (Q8NFQ8 whole entry, looked up): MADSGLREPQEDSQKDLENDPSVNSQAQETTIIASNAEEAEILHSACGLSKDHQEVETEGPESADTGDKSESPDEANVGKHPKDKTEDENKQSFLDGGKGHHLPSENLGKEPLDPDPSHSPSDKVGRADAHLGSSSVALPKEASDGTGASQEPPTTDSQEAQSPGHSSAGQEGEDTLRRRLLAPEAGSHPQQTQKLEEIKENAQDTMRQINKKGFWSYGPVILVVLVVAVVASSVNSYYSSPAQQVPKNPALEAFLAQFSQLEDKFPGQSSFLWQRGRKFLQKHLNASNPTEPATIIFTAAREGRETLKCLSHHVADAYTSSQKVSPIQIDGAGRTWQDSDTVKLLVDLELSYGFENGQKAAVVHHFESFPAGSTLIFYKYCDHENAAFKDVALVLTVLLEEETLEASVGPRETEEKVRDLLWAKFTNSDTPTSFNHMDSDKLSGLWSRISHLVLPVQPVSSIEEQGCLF
Neurogenic locus notch homolog protein 2 (Homo sapiens), sequence (Q04721 whole entry, looked up, canonical isoform): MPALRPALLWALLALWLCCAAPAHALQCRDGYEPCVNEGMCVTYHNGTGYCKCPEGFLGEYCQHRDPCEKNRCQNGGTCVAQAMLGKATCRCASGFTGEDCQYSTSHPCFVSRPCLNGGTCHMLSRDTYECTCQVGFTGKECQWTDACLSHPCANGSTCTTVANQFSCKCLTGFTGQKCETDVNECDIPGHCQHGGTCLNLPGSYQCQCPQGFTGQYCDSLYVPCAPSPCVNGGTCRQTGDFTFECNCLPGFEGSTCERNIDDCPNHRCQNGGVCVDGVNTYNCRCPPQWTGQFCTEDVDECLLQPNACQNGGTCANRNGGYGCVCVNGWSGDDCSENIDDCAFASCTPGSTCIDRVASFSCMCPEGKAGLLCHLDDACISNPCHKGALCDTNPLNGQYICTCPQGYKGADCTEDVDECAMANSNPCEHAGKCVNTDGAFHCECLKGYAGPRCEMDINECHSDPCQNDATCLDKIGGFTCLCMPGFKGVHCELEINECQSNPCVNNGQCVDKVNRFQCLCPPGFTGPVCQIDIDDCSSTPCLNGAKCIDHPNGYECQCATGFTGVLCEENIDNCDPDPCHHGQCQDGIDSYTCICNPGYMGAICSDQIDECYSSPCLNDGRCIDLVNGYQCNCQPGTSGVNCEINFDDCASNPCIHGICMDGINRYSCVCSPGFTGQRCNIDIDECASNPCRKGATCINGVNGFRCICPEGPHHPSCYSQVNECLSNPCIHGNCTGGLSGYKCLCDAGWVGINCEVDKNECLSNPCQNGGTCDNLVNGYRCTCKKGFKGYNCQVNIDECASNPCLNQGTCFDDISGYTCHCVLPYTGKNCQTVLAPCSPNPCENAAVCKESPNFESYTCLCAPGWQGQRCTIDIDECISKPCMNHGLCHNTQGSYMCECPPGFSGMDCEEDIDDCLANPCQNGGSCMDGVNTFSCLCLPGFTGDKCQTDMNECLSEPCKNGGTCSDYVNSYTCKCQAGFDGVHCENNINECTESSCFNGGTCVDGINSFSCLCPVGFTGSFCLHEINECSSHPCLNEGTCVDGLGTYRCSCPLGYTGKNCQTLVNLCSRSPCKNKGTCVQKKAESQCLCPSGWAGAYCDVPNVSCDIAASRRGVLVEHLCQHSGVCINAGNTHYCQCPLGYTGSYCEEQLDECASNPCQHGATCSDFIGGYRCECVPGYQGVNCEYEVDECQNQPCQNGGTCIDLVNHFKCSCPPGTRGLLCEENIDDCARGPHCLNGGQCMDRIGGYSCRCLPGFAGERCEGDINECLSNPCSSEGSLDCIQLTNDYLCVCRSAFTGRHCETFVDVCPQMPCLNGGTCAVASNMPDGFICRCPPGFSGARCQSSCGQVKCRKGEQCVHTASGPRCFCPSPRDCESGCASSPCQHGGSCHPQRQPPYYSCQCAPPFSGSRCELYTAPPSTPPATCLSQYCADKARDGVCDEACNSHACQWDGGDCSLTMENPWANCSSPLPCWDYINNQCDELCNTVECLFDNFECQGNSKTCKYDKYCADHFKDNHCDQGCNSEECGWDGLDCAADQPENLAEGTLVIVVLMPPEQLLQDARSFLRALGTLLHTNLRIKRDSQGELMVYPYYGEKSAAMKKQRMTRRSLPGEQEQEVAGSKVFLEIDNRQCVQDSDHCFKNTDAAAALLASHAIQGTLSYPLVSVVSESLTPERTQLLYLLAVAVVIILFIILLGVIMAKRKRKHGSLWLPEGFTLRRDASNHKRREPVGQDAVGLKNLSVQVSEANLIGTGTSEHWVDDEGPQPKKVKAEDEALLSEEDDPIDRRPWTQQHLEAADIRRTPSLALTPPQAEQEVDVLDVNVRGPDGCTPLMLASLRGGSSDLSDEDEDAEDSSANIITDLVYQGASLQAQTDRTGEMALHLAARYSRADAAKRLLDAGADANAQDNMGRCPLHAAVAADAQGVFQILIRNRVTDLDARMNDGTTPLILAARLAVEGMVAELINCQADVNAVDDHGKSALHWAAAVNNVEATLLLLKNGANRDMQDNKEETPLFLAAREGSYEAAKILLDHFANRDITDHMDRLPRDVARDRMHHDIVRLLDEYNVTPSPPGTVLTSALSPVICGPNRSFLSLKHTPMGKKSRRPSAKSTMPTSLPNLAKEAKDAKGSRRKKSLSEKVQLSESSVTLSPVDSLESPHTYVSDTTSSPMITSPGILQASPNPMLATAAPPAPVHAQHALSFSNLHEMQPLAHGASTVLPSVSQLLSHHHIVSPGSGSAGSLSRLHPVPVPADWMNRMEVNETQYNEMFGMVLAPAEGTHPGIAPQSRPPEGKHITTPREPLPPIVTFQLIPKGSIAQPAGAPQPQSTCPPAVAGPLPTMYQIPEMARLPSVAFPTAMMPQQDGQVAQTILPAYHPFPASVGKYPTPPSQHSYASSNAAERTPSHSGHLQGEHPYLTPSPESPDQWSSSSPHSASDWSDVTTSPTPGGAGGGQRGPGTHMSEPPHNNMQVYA
Pro-neuregulin-1, membrane-bound isoform (Homo sapiens), sequence (Q02297 whole entry, looked up, the tested form may be a part, canonical isoform): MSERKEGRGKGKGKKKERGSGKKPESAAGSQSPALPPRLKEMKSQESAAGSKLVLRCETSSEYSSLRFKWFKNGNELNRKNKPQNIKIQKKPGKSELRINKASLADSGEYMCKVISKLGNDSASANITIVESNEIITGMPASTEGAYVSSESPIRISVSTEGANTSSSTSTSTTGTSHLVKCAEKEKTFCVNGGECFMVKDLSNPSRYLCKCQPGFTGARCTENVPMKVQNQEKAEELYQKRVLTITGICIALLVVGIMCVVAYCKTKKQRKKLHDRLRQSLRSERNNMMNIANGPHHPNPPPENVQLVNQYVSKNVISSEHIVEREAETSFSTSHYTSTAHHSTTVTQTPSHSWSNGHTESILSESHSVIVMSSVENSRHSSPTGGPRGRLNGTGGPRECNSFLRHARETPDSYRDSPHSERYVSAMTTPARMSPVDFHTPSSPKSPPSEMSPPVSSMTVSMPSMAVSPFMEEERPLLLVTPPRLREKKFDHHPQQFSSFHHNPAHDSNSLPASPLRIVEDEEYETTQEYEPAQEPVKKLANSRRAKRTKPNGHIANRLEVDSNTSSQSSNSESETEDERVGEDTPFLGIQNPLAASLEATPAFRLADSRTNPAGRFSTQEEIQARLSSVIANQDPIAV

| Compound | composite z-score [1] | composite z-score [2] | composite z-score [3] | composite z-score [4] | composite z-score [5] | composite z-score [6] | composite z-score [7] | z-score [8] | composite z-score [9] | composite z-score [10] | composite z-score [11] | z-score [12] | z-score [13] | z-score [14] | composite z-score [15] | z-score [16] | composite z-score [17] | composite z-score [18] | composite z-score [19] | composite z-score [20] |
| --- | --- | --- | --- | --- | --- | --- | --- | --- | --- | --- | --- | --- | --- | --- | --- | --- | --- | --- | --- | --- |
| Cc1ccc(S[C@]2(C(=O)NC(C)C)CC(=O)N(Cc3cc(C(F)(F)F)cc(C(F)(F)F)c3)[C@@H]2c2ccc(CO)cc2I)cc1 | 0.808 | -0.666 | -0.103 | -0.345 | -1.7 | 1.53 | 0.74 | -0.321 (inactive) | -0.666 | -0.0994 | 1.26 | -0.698 (inactive) | -2.47 (inactive) | 1.2 (inactive) | 2.04 | 0.715 (inactive) | -0.0544 | -0.147 | -0.513 | -0.317 |
| COCCOC(=O)N1C(=O)[C@@]2(c3cc(C#CCCO)ccc31)[C@H](C(=O)N1CCCCCCC1)[C@H]1C(=O)O[C@H](c3ccccc3)[C@H](c3ccccc3)N1[C@@H]2c1ccc(O)cc1 | 2.61 | 1.22 | 0.188 | 0.514 | 1.15 | 1.17 | 1.13 | -2.05 (inactive) | 2.25 | 0.497 | 1.56 | -3.75 (inactive) | -2.94 (inactive) | -1.62 (inactive) | 2.91 | 3.27 (inactive) | 1.08 | 1.11 | 1.05 | 0.0645 |
| COc1ccc([Si](C)(C)[C@H]2[C@H](CCO)O[C@@]3(C(=O)N(Cc4ccccc4)c4ccc(N5C(=O)c6cccc7cccc5c67)cc43)[C@@H]2C)cc1 | 0.334 | -0.173 | -0.144 | 0.0626 | -0.0844 | 0.48 | 0.836 | -1.3 (inactive) | -0.268 | 3.71 | 0.491 | 1.05 (inactive) | 1.11 (inactive) | 33 (active) | 1.12 | 1.97 (inactive) | -0.225 | -0.453 | -0.203 | -0.218 |
| Cc1ccc([C@@H]2CC=C(C(=O)O)[C@H](c3ccccc3)N2S(=O)(=O)c2ccc(C)cc2)cc1 | 0.65 | 0.436 | 0.358 | 1.02 | 1.49 | 1.82 | 1.35 | -3.57 (inactive) | 0.549 | 0.0623 | 1.55 | -0.0782 (inactive) | -0.249 (inactive) | -0.269 (inactive) | 3.24 | -1.25 (inactive) | 0.755 | -0.971 | 0.673 | 0.0582 |
| C=CCN1C(=O)[C@@]2(Cc3ccccc3)N=C(c3ccc(OCCCO)cc3)O[C@H]2c2ccccc21 | 1.02 | 0.22 | 0.0714 | 0.0096 | 0.895 | 0.14 | 1.14 | -2.86 (inactive) | 0.691 | -0.132 | 1.36 | -0.772 (inactive) | -5.06 (inactive) | 1.63 (inactive) | 2.77 | 0.612 (inactive) | 0.44 | 0.293 | 1.08 | 0.031 |
| C=CCC(OC(C)=O)[C@@H]1[C@@H](N(Cc2ccc(-c3cccc(C(F)(F)F)c3)o2)C(=O)Cc2ccc(F)cc2)c2cc(OCCCO)ccc2N1C(=O)c1ccc(-c2ccccc2)cc1 (stereo not given in full) | 0.142 | -0.0983 | -0.129 | -0.556 | -0.606 | -0.0704 | -0.387 | -0.245 (inactive) | 0.0417 | -0.236 | -0.621 | -0.182 (inactive) | -0.258 (inactive) | -0.507 (inactive) | 0.239 | -1.33 (inactive) | -0.166 | -0.325 | -0.362 | -0.238 |
| NC(=O)[C@H]1[C@@H]2C(=O)O[C@@H](c3ccccc3)[C@@H](c3ccccc3)N2[C@@H](c2ccc(O)cc2)[C@]12C(=O)Nc1ccc(C#CCCO)cc12 | 0.545 | -0.831 | -0.12 | -0.861 | -0.982 | -0.0709 | 1.12 | -0.89 (inactive) | -0.605 | -0.251 | -0.484 | -0.178 (inactive) | -0.196 (inactive) | -0.503 (inactive) | 0.497 | 0.0528 (inactive) | -0.05 | -1.02 | -0.714 | -0.112 |
| COc1ccc([Si](C)(C)[C@@H]2[C@@H](CC(=O)N(CCO)Cc3ccccc3)O[C@]3(C(=O)N(Cc4cccc(N5CCC5=O)c4)c4ccccc43)[C@H]2C)cc1 | -0.113 | 0.861 | -0.116 | 0.434 | 0.205 | 0.712 | 1.13 | -0.645 (inactive) | 0.147 | 0.0373 | 1.56 | -1.16 (inactive) | 0.463 (inactive) | 1.61 (inactive) | 1.57 | 1.48 (inactive) | -0.17 | 1.33 | 0.941 | -0.135 |
| Cc1ccc(N2C(=O)c3ccccc3[C@](C)(C(=O)O)[C@@H]2c2ccc(CO)cc2)nc1 | 1.5 | -0.461 | -0.224 | -1.1 | -1.52 | 1.91 | -0.402 | 0.744 (inactive) | -0.663 | -0.181 | -1.11 | 0.508 (inactive) | -0.633 (inactive) | 0.653 (inactive) | -1.18 | 1.62 (inactive) | -0.15 | -2.06 | -1.17 | -0.427 |
| O=C1OCC=C[C@H]2OC34C=CCN(Cc5ccccc5)C(=O)[C@H]3N(CCO)C(=O)[C@@H]4[C@@H]12 (stereo not given in full) | 0.322 | -0.0397 | -0.149 | -0.387 | -0.338 | 2.05 | 0.699 | -0.019 (inactive) | -0.331 | -0.236 | 0.409 | -0.308 (inactive) | 0.176 (inactive) | -1.17 (inactive) | 2.08 | 2.13 (inactive) | -0.232 | -1.41 | -0.159 | -0.172 |
